HT1080 IDH1KD tx = toxicity to HT-1080 IDH1 knockdown cells (counter line) | HT-1080 IDH1 knockdown viability, ATP luminescence, 48 h | Potency, µM (series often up to 46.1 µM), hits mostly cytotoxic | 360,000 compounds, 2% hits | AID 686971
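Cytotoxicity counter-line: IDH1KD HT-1080, 48 h, CellTiter-Glo. Curves classed by r2, magnitude and activity.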
TDP1 cell CPT = growth inhibition of DT40 Tdp1-/-;hTDP1 cells with camptothecin (screen for TDP1 inhibitors); chicken DT40 Tdp1-/-;hTDP1 cells + 20 nM CPT, ATP luminescence, 48 h; Potency, µM (top dose mostly 46.2 µM), hits mostly inhibitors; 420,000 compounds, 12% hits; AID 686979; also: nearly all actives have a fitted effect of over 55% in size
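Chicken DT40 Tdp1-/- cells stably complemented with human TDP1 were seeded at 400 cells/well in medium containing 20 nM camptothecin, exposed to pin-transferred compounds, and grown at 37 °C for at least 48 hr. Viability was read as ATP luminescence.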
TDP1 cell noCPT = qHTS for Inhibitors of human tyrosyl-DNA phosphodiesterase 1 (TDP1): qHTS in cells in absence of CPT; DT40 Tdp1-/- hTDP1 cells, no CPT, ATP luminescence, 48 h; Potency, µM (doses to about 46.2 µM), usual class: inhibitors; 420,000 compounds, 15% hits; also: nearly all actives have a fitted effect of over 55% in size
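Camptothecin absent (DMSO only). Human TDP1-complemented DT40 knockout cells, 400 cells/well, 37 °C for minimum 48 hr; ATP measured via CellTiter-Glo, 30 min dark incubation, luminescence.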
KB-V1 cytotox = kills drug-selected multidrug resistant KB-V1 cells; KB-V1 MDR cells viability, CellTiter-Glo, 72 h; 400,000 compounds, 3.4% hits; Potency, µM (titrated, usually from 46.1 µM), actives largely listed as cytotoxic; also: nearly all actives have a fitted effect of over 60% in size
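Cytotoxicity toward P-gp-expressing KB-V1 cells was determined as loss of CellTiter-Glo luminescence after 72 h at 37 degrees C. Compounds were tested in quantitative HTS format across a concentration range, with curves fitted to normalized data.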
HT1080-NT tox = kills 2HG-producing HT-1080-NT fibrosarcoma cells; Potency, µM (highest dose often 46.1 µM), most hits filed as cytotoxic; 360,000 compounds, 1.6% hits; AID 686970; HT-1080-NT fibrosarcoma viability, CellTiter-Glo ATP luminescence, 48 h;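 also: NT is the 2HG producing partner of a matched IDH1 knockdown line; nearly all actives have a fitted effect of over 55% in size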
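A 48-hour cytotoxicity screen used HT-1080-NT cells plated 2 hours before compound delivery. ATP-based CellTiter-Glo luminescence measured viability, normalized to DMSO and no-cell controls.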
KB-3-1 cytotox = kills parental KB-3-1 adenocarcinoma cells; Potency, µM (series often up to 46.1 µM), hits mostly cytotoxic; KB-3-1 viability, CellTiter-Glo ATP luminescence, 72 h; 400,000 compounds, 1.4% hits; also: nearly all actives have a fitted effect of over 60% in size
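72 h, 37 °C compound treatment of KB-3-1 parental cells; CellTiter-Glo added, 10 min, luminescence read. Data corrected against DMSO-only plates and normalized before curve fitting.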
Numbers stand for hits; . = inactive; ? = inconclusive; / = not tested or not shown. Hits are enriched below; roughly 19% of the tested compounds scored in any of these assays. Calls follow the shape of the dose curve; as a rule, active = well fitted curve in the direction sought with a large enough effect; inconclusive = small, poorly fitted or top-dose-only effect, or another doubt; inactive = no such curve, though single readings can be large; an effect the other way counts as inactive or inconclusive.

SMILES | HT1080 IDH1KD tx | TDP1 cell CPT | TDP1 cell noCPT | KB-V1 cytotox | HT1080-NT tox | KB-3-1 cytotox
COc1ccc(CNC(=O)C(CC(C)C)NS(=O)(=O)c2ccc3c(c2)CCN3C(C)=O)cc1 (stereo not drawn) | / | . | . | ? | / | .
CCC(C)(C(=O)NC1CCCCC1)N(Cc1ccco1)C(=O)Cc1cccs1 (stereo not drawn) | . | ? | ? | ? | . | .
CN(C)c1ccc(/C=N/NC(=O)CNC(=O)c2ccncc2)cc1 | . | . | . | . | . | .
COc1ccc(S(=O)(=O)N(C)c2ccc(C(=O)N3CCN(C)CC3)cc2)cc1 | . | . | . | . | . | .
Cc1cccc(S(=O)(=O)Nc2cc(Cl)ccc2N2CCOCC2)c1 | . | . | ? | . | . | .
CCc1cc2c(=O)c(-c3nc4ccccc4[nH]3)coc2cc1OC(=O)N1CCOCC1 | . | . | ? | 3.3µM | . | ?
COc1ccc(Br)cc1C(=O)Nc1cccc2ccc(C)nc12 | / | . | . | . | / | .
CCc1ccc(C(=O)c2cn(CC(=O)Nc3ccc(OC)c(OC)c3)c3ccc(C)cc3c2=O)cc1 | / | . | . | . | / | .
COc1cc(-c2[nH]ncc2CN2CCc3sccc3C2)cc(OC)c1OC | . | 15µM | 10µM | . | . | ?
CCCCn1nnnc1C(c1cc2ccccc2o1)N(C)Cc1ccccc1 (stereo not drawn) | . | ? | 23.1µM | ? | . | .
Cc1ccc2nc(-c3ccc(C)c(NC(=O)CSc4ccc(Cl)cc4)c3)oc2c1 | / | 13µM | ? | . | / | .
COc1c(Cl)ccc(Cl)c1C(=O)O | / | . | . | / | / | /
O=C(CC1N=C2c3ccccc3N=C(SCc3ccccc3F)N2C1=O)NCc1ccc2c(c1)OCO2 (stereo not drawn) | / | 18µM | ? | . | / | .
Cc1ccccc1/C=C/c1nc2ccccc2c(=O)n1Cc1ccccc1 | . | . | . | . | . | .
COc1ccc(-c2cc(CCCC(=O)NCCc3cc(OC)ccc3OC)no2)cc1 | . | ? | ? | 4.61µM | . | ?
Cc1ccc(-c2csc(NC(=O)COc3ccc(N(C)S(=O)(=O)c4ccc(C)cc4)cc3)n2)cc1 | . | 14.6µM | 18.4µM | . | . | .
CCCCOc1ccc(C(=O)NCCS(=O)(=O)N2CCN(c3ccccc3OC)CC2)cc1 | / | 5.8µM | 7.3µM | / | / | /
O=C(CCc1nnc(-c2ccc3c(c2)OCO3)o1)NC(c1cccnc1)C(F)(F)F (stereo not drawn) | . | . | ? | . | . | .
Cc1ccc(Sc2c([N+](=O)[O-])c(=O)n(C)c3ccccc23)cc1 | . | 15µM | 13µM | . | . | ?
CC(C)Oc1ccc(N2CC(C(=O)NC3=NCCS3)CC2=O)cc1 (stereo not drawn) | . | . | . | . | . | .
Cc1c(Nc2nc3ccccc3nc2N2CCN(c3ccccc3)CC2)c(=O)n(-c2ccccc2)n1C | . | 21µM | 15µM | . | . | .
O=C(Cn1cnc2c(oc3nc4c(cc32)CCCC4)c1=O)Nc1cccc(Cl)c1 | . | 23.1µM | 11.6µM | . | . | .
CC(=O)N1CCCN(Cc2cn(-c3cc(C)ccc3C)nc2-c2ccccc2)CC1 | . | 18.4µM | ? | . | . | .
O=C(NCc1ccco1)c1cccc2c(-c3ccc(F)c(F)c3)coc12 | . | ? | ? | . | . | .
CC1(C(=O)NS(=O)(=O)C2CC2)CCN(C(=O)c2c(F)cccc2F)C1 (stereo not drawn) | ? | . | . | . | . | .
SMILES | HT1080 IDH1KD tx | TDP1 cell CPT | TDP1 cell noCPT | KB-V1 cytotox | HT1080-NT tox | KB-3-1 cytotox
CC(C)(C)c1ccc(OCc2cc(=O)n3c4c(sc3n2)CCCC4)cc1 | / | . | . | . | / | .
COc1ccc(/C=C/c2cc(-c3ccc(C)cc3)o[n+]2C)cc1 | 6.51µM | 0.259µM | 0.259µM | . | 14.6µM | ?
CCc1ccc(Oc2c(C(F)(F)F)oc3c(CN4CCC(C)CC4)c(O)ccc3c2=O)cc1 | / | . | . | . | / | .
COc1ccccc1C(=O)NC1(C(F)(F)F)C(=O)Nc2c1c(=O)[nH]c(=O)n2CCc1ccccc1 (stereo not drawn) | / | . | . | ? | / | .
CC(C)CNC(=O)C1Nc2ccc(OC(F)(F)F)cc2C2C=CCC12 (stereo not drawn) | . | ? | 13µM | . | . | .
CC1=NN(c2nc(-c3ccc(C)cc3)cs2)C(=O)C1N=Nc1ccc2ccccc2c1 (stereo not drawn) | . | ? | ? | . | . | .
Cc1nn(S(=O)(=O)c2ccc(F)cc2)c(C)c1S(=O)(=O)N1CCCCCC1 | / | . | . | ? | / | .
COC(=O)C(=Cc1ccc(-c2ccsc2C(=O)OC)o1)C(=O)OC | 21µM | . | ? | . | ? | ?
O=C(CSc1nnc2scc(-c3ccccc3)n12)Nc1nsc(-c2ccc(Cl)cc2)n1 | . | 16µM | 21µM | ? | . | .
COc1ccccc1CNC(=O)c1cnc2sc(N3CCCCCC3)nn2c1=O | / | 16µM | 21µM | / | / | /
O=C(Nc1cccc(C(F)(F)F)c1)C1CCCCC1 | . | . | ? | . | . | .
Cc1ccc(-c2cccc(C3CC=CC4C3C(=O)N(Cc3ccccc3)C4c3ccc(C(F)(F)F)cc3)c2)cc1 (stereo not drawn) | . | 13µM | 13µM | . | . | .
C[C@]1(O)CC(=O)C=C[C@H]1Nc1ccccc1 | ? | ? | 18µM | . | 21µM | ?
Cc1sc(NC(=O)C2C3CCC(C3)C2C(=O)O)c(C(N)=O)c1-c1ccc(C(C)(C)C)cc1 (stereo not drawn) | ? | ? | 12µM | . | ? | .
O=C(O)c1ccccc1C(=O)OCC1CCC(=NO)CC1 (stereo not drawn) | . | . | . | . | . | .
COc1ccccc1NS(=O)(=O)c1cccc(NC(=O)c2nn(C)c(=O)c3ccccc23)c1 | . | ? | 23µM | . | . | ?
